Source: PubChem
Autophagy HCS = alters autophagy in cells. MEF GFP-LC3 puncta imaging; test concentration mostly 10 µM. hit rate 0.98% among 190,000. calls only at 10 µM (by protocol);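 active means percentage of spot-positive cells more than 3 SD above its plate mean, without a fluorescence outlier flag or 80% toxicity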;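 further: spot-positive cell cutoff set from DMSO-treated cells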
Insulin prom inh = TRM-6 insulin promoter activity inhibition | hit rate 0.9% among 130,000 | AID 1273 | TRM-6 cells (human fetal islet line), insulin promoter-eGFP reporter, imaging; reporter expression induced with tamoxifen | inhibition, % at 2 µM;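 active means inhibition above the mean plus 3 SD, with well images judged a real hit on visual review, cut at about 60% in these data, passing the limit was not always enough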
Efa HMGR inh = inhibitors of class II HMG-CoA reductase from Enterococcus faecalis; purified E. faecalis HMGR, NADPH absorbance 340 nm kinetic; inhibition, % at 10 µM; hit rate 0.41% among 190,000;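 active means inhibition above a set limit, the median over all tested compounds plus 3 SD, cut at about 9.5% in these data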;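 further: enzyme runs in reverse so mevalonate oxidation gives rising NADPH absorbance; 0% = complete reaction with DMSO and 100% = background rate lacking mevalonate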
Ins promoter up = MIN6 insulin promoter up-regulation | MIN6 insulin promoter-GFP reporter, high-content imaging; stronger effect = higher value | z-score at 5 µM | hit rate 0.3% among 190,000;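 active means z-score above 3 at 5 µM with at least 500 cells counted in the well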
* marks the source's active call; other numbers are inactive results; i = inactive; . = not tested or not shown; + = active, no number. The list is not random: actives were taken first. Their share in the collection is about 1.9%.

SMILES | Autophagy HCS | Insulin prom inh | Efa HMGR inh | Ins promoter up
CCc1cc2c(N=Nc3c(O)[nH]c4ccccc34)ncnc2s1 | + | . | 1 | -0.82
CC(=O)C1=C(O)CCCC1=NCc1nc2ccccc2[nH]1 | i | 33 | -1 | -0.07
O=C1C(=O)c2ccccc2C(O)=C1CCCCl | . | . | . | -0.19
O=C(NCc1ccco1)c1ccc(C(F)(F)F)cc1 | i | 78* | -1 | -0.09
O=S(=O)(N1CCOCC1)n1c(Cc2ccccc2)nc2ccccc21 | i | 70* | -7 | 0.41
COCCN1C(=O)/C(=C/c2ccc(N3CCCC3)cc2C)SC1=S | + | -456 | -8 | .
S=C(NCCc1ccccc1)N1CCN(C2CCCCC2)CC1 | i | . | 1 | -0.31
Cc1cc(/C=C2\SC(=S)NC2=O)c(C)n1C1CC1 | i | -11 | 2 | 3*
COc1ccc(-c2cc(-c3ccc(OC)cc3)nc(-c3ccc4c(c3)NC(=O)CO4)c2)cc1 | + | -11 | -5 | -0.38
Cc1onc(-c2c(F)cccc2Cl)c1C(=O)NC(=S)NC1CCS(=O)(=O)C1 (configuration not stated) | i | 23 | -4 | 0.08
CN(C)CCOc1ncnc2c1oc1ccccc12 | i | 33 | -6 | -0.76
Cc1oc(-c2ccccc2F)nc1CN1CCC(C(=O)NC2CCCc3ccccc32)CC1 (configuration not stated) | i | 86* | -3 | -0.76
CCOC(=O)CSc1cccc2cccnc12 | + | -14 | -2 | 0.3
Cn1nnnc1SCC(=O)Nc1ccccc1C(=O)NCc1ccccc1 | i | -50 | -3 | -0.54
CC1(C)CC(CC(=O)NC(=S)Nc2ccc([N+](=O)[O-])cc2)C(=O)O1 (configuration not stated) | i | 23 | 1 | -0.17
CN(C)C=Nc1nonc1-c1ccccc1 | . | . | . | -0.78
CC(C)C1Cc2[nH]c(=O)c(C#N)cc2CO1 (configuration not stated) | . | . | . | 0
CCCCn1c(N(CCOC(C)=O)C(C)=O)nc2ccccc21 | i | 89* | -4 | .
Cc1cccc(C)c1N1C(=O)C2ON(c3ccccc3)C(c3ccncc3)C2C1=O (configuration not stated) | i | . | -3 | -0.08
COc1ccc2ccccc2c1C(=O)/C=C\c1ccoc1 | i | 79* | -5 | -0.54
Cn1c(=O)n(-c2ccc(Cl)cc2)c(=O)c2c3c(sc21)COC(C)(C)C3 | i | 30 | -5 | -0.21
CCCN1C/C(=C/c2ccc3c(c2)OCO3)C(=O)/C(=C/c2ccc3c(c2)OCO3)C1 | i | -84 | -5 | 0.85
COc1ccc(-c2[nH]n(-c3ccc([N+](=O)[O-])cc3)c(=O)c2C=NCCN2CCNCC2)cc1 | i | 33 | 0 | 0.35
Cc1cccc(N2CCN(C(=O)C(C)C)CC2)c1C | i | 79* | -6 | 0.12
Cc1ccc(S(=O)(=O)N2CCC(C(=O)N3CCC[C@H]3C(=O)NCc3ccccc3)CC2)cc1 | i | -34 | -4 | -0.08
SMILES | Autophagy HCS | Insulin prom inh | Efa HMGR inh | Ins promoter up
Cn1c2ccccc2c2cc(C(=O)NNS(=O)(=O)c3ccc(F)cc3)sc21 | i | 12 | 3 | -0.76
Cc1nc([N+](=O)[O-])c(Br)n1CC(=O)c1ccc(F)cc1 | i | 45 | -5 | .
CCOC(=O)c1c(C)[nH]c(C(=O)OCC(=O)Nc2cc(C)c(Cl)cc2OC)c1C | + | . | 0 | -0.48
CCCCOc1ccc(Br)cc1/C(C)=N/NC1=NCCN1 | + | -356 | -6 | .
Cn1cccc1C(=O)OCC(=O)N1CC(=O)Nc2ccccc21 | i | 56 | 11* | -0.77
CCCCC(=O)Nc1ccc2c(c1)nc(CCN1CCN(C)CC1)n2C | . | . | . | 0.21
Cc1nn(C)c(C)c1NC(=O)c1ccnn1C | i | 72* | -5 | 0.55
COC(=O)Nc1ccc(S(=O)(=O)Nc2ccc(O)cc2)cc1 | i | 79* | -2 | .
CCc1ccc(-c2cn3c(n2)SCC3)cc1 | i | 83* | -5 | -0.42
Cc1cccc2c(C(=O)Nc3ccc(Br)cc3)cc(-c3ccccn3)nc12 | i | . | -2 | 0.95
CN(C)C=Nc1ccc2nn(-c3ccccc3)nc2c1 | i | . | 4 | 3.1*
N=c1c2c(-c3ccccc3)c(-c3ccccc3)n(Cc3ccccc3)c2ncn1CCCn1ccnc1 | + | . | -5 | -0.08
Cc1cc[n+](-c2nc3ccccc3nc2[N-]S(=O)(=O)c2ccccc2)cc1 | i | . | -13 | -0.63
N=c1sccn1CC(=O)Nc1cc(S(=O)(=O)N2CCCCC2)ccc1Cl | . | . | . | -0.38
N=c1n(CCN2CCCC2)c2ccccc2n1CC(O)c1ccc(Cl)c(Cl)c1 (configuration not stated) | + | . | 1 | -1.8
Cc1nc([N+](=O)[O-])c(Br)n1CC(=O)c1cccc([N+](=O)[O-])c1 | i | 56 | 16* | .
COc1ccc(Nc2ccc(S(=O)(=O)N3CCCCC3)cc2[N+](=O)[O-])cc1 | i | . | -17 | 0.52
COC(=O)C1=C(C)NC(=S)N(C(C)=O)C1c1ccccc1 (configuration not stated) | i | 77* | -1 | .
Cc1ccccc1Cn1ccc(NC(=O)c2nn(C)cc2[N+](=O)[O-])n1 | i | 85* | -4 | .
COc1ccc(C2NC(=O)NC(O)(C(F)(F)F)C2C(=O)c2ccccc2)cc1OC (configuration not stated) | i | 17 | -2 | 0.85
COc1ccc2nc(/C(C#N)=C\c3ccc(Oc4ccc([N+](=O)[O-])cn4)cc3)[nH]c2c1 | + | -29 | 1 | 0.03
CN(C)CCOc1nc(-c2ccccc2)nc2c1oc1ccccc12 | + | 9 | 0 | -0.5
O=C(Cn1nc(-c2cccc([N+](=O)[O-])c2)c2ccccc2c1=O)NCC1CCCO1 (configuration not stated) | i | . | 1 | -0.49
Cc1ccc(S(=O)(=O)N(Cc2cc3ccccc3[nH]c2=O)c2cccc(C)c2)cc1 | . | . | . | -0.22
O=S(=O)(NC1=NCCC1)c1cccc(NS(=O)(=O)c2ccc(OC(F)(F)F)cc2)c1 | i | 39 | -5 | 0.47
SMILES | Autophagy HCS | Insulin prom inh | Efa HMGR inh | Ins promoter up
Cc1ccc2cc(CN(Cc3ccc4c(c3)OCO4)Cc3nnnn3Cc3ccco3)c(=O)[nH]c2c1C | i | -44 | 2 | -0.16
COc1ccc(C2C(C#N)=C(N)Oc3cc(O)ccc32)cc1OC (configuration not stated) | i | . | 0 | 0.52
CSc1cccc(NC(=S)N(Cc2ccccc2)Cc2cccnc2)c1 | i | . | -3 | -0.48
Cc1ccc(C2=C(c3ccc([N+](=O)[O-])cc3)C(=O)OC2)cc1C | + | . | -4 | 0.22
CCCC(=O)n1nc(-c2cccnc2)nc1N | i | 94* | -1 | 0.16
O=C1c2ccccc2-c2onc3ccc(Oc4ccccc4)c1c23 | + | -400 | 9 | 1.3
COc1cc(/C=C2\SC(=O)N(CCNC(=O)c3sc4cc(F)ccc4c3Cl)C2=O)cc(OC)c1OC | + | . | 0 | -1.1
O=C(NC(=S)N(CC1CCC1)CC1CCCO1)c1cccc([N+](=O)[O-])c1 (configuration not stated) | i | . | 14* | .
CC(=O)OC(C(=O)NCc1ccco1)c1cccnc1 (configuration not stated) | i | 76* | 2 | 0.02
